Dicer processing – inhibitors of Dicer pre-microRNA processing, primary screen, biochemical, cat-ELCCA, chemiluminescence. Endoribonuclease Dicer (Homo sapiens), Q9UPY3. cat-ELCCA pre-miR-21 Dicer processing; hits give high values. z-score at 25 µM. 47,000 compounds, 6% hits. AID 1347074, 2019; in the data active means z-score above about 3, passing the limit was not always enough;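 further: plate controls were vehicle for no effect and no enzyme for full effect; higher signal means more uncleaved substrate so more Dicer inhibition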
* = called active by the depositor. Many of the other results were omitted from the sample, so hits are more common in it than they were.

SMILES	Dicer processing
CCOC(=O)Cc1nn(Cc2nc(C)c(C(C)=O)s2)c(=O)c2ccccc12	0.56
CC(C)(C)Nc1c([N+](=O)[O-])c(=O)sc2ccccc12	-0.95
Cc1ccc2c(c1)-c1cc(C)nn1C(c1ccc(N3CCOCC3)cc1)N2 (configuration not stated)	0.86
N#C/C(=C\Nc1ccc(Cl)cn1)S(=O)(=O)c1ccccc1	3.23*
O=c1c(Cl)c(N2CCCC2)cnn1-c1c(Cl)cc(C(F)(F)F)cc1Cl	-0.42
Cc1cc(SCC(=O)N(C)c2ccc(F)cc2F)c(C)cc1Cl	-0.34
O=C(CCSc1nc(-c2ccco2)cc(C(F)(F)F)n1)Nc1ccccc1	-0.26
Cc1ccc(-c2nc(N)sc2C)cc1	0.07
O=C(Nc1cc2ccccc2s1)NC1Cc2ccccc2C1	-0.16
Cc1c(C)c(C)c(CSc2nnc(/C(C#N)=C/c3cccs3)n2C)c(C)c1C	0.45
COc1ccc(-c2cc(OC(=O)c3cccc(Br)c3)c3c(C)oc(C)c3c(=O)c2)cc1	2.69
CCOC(=O)c1c(CSc2ccccn2)n(C)c2cc(Br)c(O)cc12	2.06
CCc1nc2cc(C(F)(F)F)cc(Cl)c2nc1CC	-2.09
COc1ccc(CN2CCC(N3CCCCC3)CC2)cc1Br	3.74*
NC(=O)C1c2ccccc2Oc2ccccc21	-0.49
Cc1ccc(C2Nn3c(nnc3-c3ccccc3)SC2C(=O)N2CCCCC2C)cc1 (configuration not stated)	3*
Cn1c(=O)c2c(ncn2Cc2cccc(F)c2)n(C)c1=O	0.15
CC1=C(C(=O)OC2CCCC2)C(c2cccc(O)c2)C2=C(CC(c3ccccc3)CC2=O)N1 (configuration not stated)	1.95
Cn1nc(OCC(=O)Nc2ccc(Cl)cc2Cl)cc1C(F)(F)F	-1.33
Cc1ccc2nc(S/C=C/C(=O)c3cccc(Br)c3)[nH]c2c1	3.53*
N#CCCNS(=O)(=O)c1ccc(Cl)c(N)c1	-0.8
O=C(c1ccc(F)cc1)C(C(=O)N1CCN(C/C=C/c2ccccc2)CC1)n1ccccc1=O (configuration not stated)	-0.72
CN1c2ccsc2C(=O)/C(=C\Nc2ccc(F)cc2)S1(=O)=O	1.63
NC1=NC(c2ccccc2O)n2c(nc3ccccc32)N1 (configuration not stated)	3.56*
CCCCSCc1nc2c(c(=O)[nH]1)C1(CCCC1)Cc1ccccc1-2	0.7
SMILES	Dicer processing
Cc1cc(Oc2ccc(=O)n(C)n2)nc(SCC(N)=O)n1	0.67
CCc1cccc(C)c1N=C(C#N)C1=C(O)c2ccccc2C1=O	-1.85
CC(=O)c1c(C)cc2cc(C)cc(O)c2c1O	-0.58
COc1ccc(Br)cc1CNCc1cccnc1	0.43
C=CCSc1nnnn1-c1ccc(O)cc1	-0.22
COC(=O)C1=C(C)NC2=C(C(=O)CC(c3ccccc3)C2)C1c1cc(Cl)c(O)c(OC)c1 (configuration not stated)	1.06
Cc1cc(Cl)ccc1NC(c1ccccn1)c1ccc2cccnc2c1O (configuration not stated)	9.11*
CC(C)(C)NC(=S)N/N=C/c1c(Cl)cccc1Cl	-2.02
O=C(O)C1C2C=CC3(CN(c4ccccc4)C(=O)C13)O2 (configuration not stated)	1.47
Cc1onc(-c2ccccc2)c1NC(=O)N(C)CCc1ccccn1	1.28
COc1ccc(C2C(C#N)=C3N=C(N)c4ccccc4N3C3=C2C(=O)CC(C)(C)C3)c(OC)c1 (configuration not stated)	2.96
CCCCC(=O)Oc1cc2c(C(=O)OCC)c(C)n(C)c2c2ccccc12	0.25
C=CCN1C(=O)C2(/C(=C(/O)c3ccccc3)C(=O)C(=O)N2CCCN(C)C)c2ccccc21 (configuration not stated)	4.02*
O=S1(=O)CC(O)C(S(=O)(=O)Cc2cccc(C(F)(F)F)c2)C1 (configuration not stated)	1.22
Fc1c(F)c(Oc2ccccc2)c(F)c(F)c1Oc1ccccc1	0.05
Nc1nc2c3ccccc3nc(-c3ccccc3)n2n1	-0.84
Cc1ccc(-c2nc(NC(=O)CSc3nnc(C)s3)ns2)cc1	1.92
CSc1ncc(-c2nnc(SCC(=O)Nc3ccccc3)n2C)n1C	0.1
O=C(O)c1ccc(-n2nnnc2SCC(=O)N2CCOCC2)cc1	0.41
CSc1ncc(S(=O)(=O)Cc2ccco2)c(N)n1	7.69
COC(=O)c1ccc(S(=O)(=O)N2CCCN(C(=O)c3cccs3)CC2)n1C	0.69
COc1ccc(/C=C/c2nc(-c3ccccn3)no2)cc1OC	2.37
Cc1ccccc1-c1nc(NC(=O)CSc2ncnc3sc(C)c(C)c23)ns1	3.03*
COc1ccc(/C(O)=C2\C(=O)C(=O)N(CCCN(C)C)C2c2ccc(Br)cc2)cc1 (configuration not stated)	1.16
CNC(=O)NNC(=O)CC1Sc2ccccc2NC1=O (configuration not stated)	22.5
SMILES	Dicer processing
Cc1c(C(=O)O)ccc2c1NC(c1ccc(C(C)C)cc1)C1CC=CC21 (configuration not stated)	3.36*
Cc1ccc(-c2oc3ccccc3c(=O)c2O)cc1	3.17*
O=C(COc1ccc(Cl)cc1)NC1CCSC1=O (configuration not stated)	0.2
O=C(CC1(O)C(=O)Nc2ccc(Cl)cc21)c1ccccc1 (configuration not stated)	2.96
CC(=O)ONc1ccc(S(=O)(=O)Nc2c(C)cccc2C)cc1	-1.1
COC(=O)c1sc(N2C(=O)C(=O)/C(=C(/O)c3ccc(Cl)cc3)C2c2ccc(OC)cc2)nc1C (configuration not stated)	1.88
CC1=CC(C)(C)N(C(=O)Nc2ccc(Cl)cc2)c2ccccc21	2.78
COc1ccc(Nc2nc(-c3ccncc3)cs2)cc1	0.71
Cc1cc(C)c(C#N)c(S(=O)Cc2ccc(Cl)cc2)n1 (configuration not stated)	1.51
S=C(NCc1cccnc1)SCc1cc(Cl)sc1Cl	-1.55
CC(C)Cn1c(NCc2ccco2)nc2c1c(=O)[nH]c(=O)n2C	4.5*
Cc1cc(C)c2nc(Nc3nc(C)cc(C)n3)nc(C)c2c1	3.28*
Cc1ccc(S(=O)(=O)n2c(=O)oc3cc(Cl)ccc32)cc1	16.1*
Cc1cc(Cl)ccc1N=C(N)N=C(N)N	-0.74
Nc1nonc1-c1nc2ccccc2n1Cc1ccccc1Cl	0.88
O=C(CSc1nc2ccccc2s1)Nc1ccc(F)cc1	0.4
Fc1ccc(Cc2cn3cc(-c4ccc(F)cc4)nc3s2)cc1	3.94*
CC12N=NCC1C(=O)N(c1ccccc1F)C2=O (configuration not stated)	1.67
Cc1ccc(C2=NN3C(C2)c2ccccc2OC3c2ccc(F)cc2)o1 (configuration not stated)	2.06
CS(=O)(=O)c1ccc2nc(N)sc2c1	2.45
COc1ccc(Oc2ccc(C(F)(F)F)cc2NC(=O)c2ccc(C)c(C)c2)cc1	-1.52
Cc1nc(C(=O)Nc2ccc(Cl)cc2)sc1C(=O)Nc1ccc(Cl)cc1	0.59
Cc1ccc(Nc2n[nH]c(=S)s2)cc1	2.86
CCCS(=O)(=O)c1c(S(=O)(=O)CCC)c2c(C)cccn2c1C(=O)OC	0.26
O=C(CSc1nccc(-c2cccs2)n1)Nc1cccc([N+](=O)[O-])c1	-5.87
